# CHX counter: Cycloheximide Counterscreen for Small Molecule Inhibitors of Shiga Toxin; max response, %; hit rate 12% among 300,000; cell reporter, cycloheximide protein synthesis inhibition counterscreen; in the data active = max response mostly above about 13%, no sharp cut-off; inactive = mostly below about 14%; also: read at 38.3 µM for the half of the compounds with a filed dose; 0% is about no effect
# TbPYK inhibitor: qHTS of Trypanosoma Brucei Inhibitors. pyruvate kinase (Trypanosoma brucei), Q57TT1. TbPYK enzyme, Kinase-Glo Plus ATP luminescence, 45 min. Potency, µM (titrated, usually from 76.8 µM), inactives show at the highest dose activity, negative = inhibition, hits mostly inhibitors. hit rate 0.12% among 410,000. AID 624173, 2012; also: potency is read from the fitted curve at half-maximal effect; % is scaled to controls: 0 for no effect and ±100 for the full control effect; nearly all actives have a fitted effect of over 50% in size
#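 Luminescence from Kinase-Glo Plus, added after a 45-minute room-temperature reaction, served as the end-point read-out. The enzyme and substrate were preincubated with compound before ADP (130 uM final) initiated turnover. Concentration-effect curves came from normalized qHTS data.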
# LmPK inhibitor: qHTS Assay for Inhibitors of Leishmania Mexicana Pyruvate Kinase (LmPK). Potency, µM (titrated, usually from 57.5 µM), without a hit: top-dose activity change, negative = inhibition, most hits filed as inhibitors. hit rate 0.37% among 290,000. purified LmPK, Kinase-Glo ATP luminescence, 1 h. Q27686; also: potency is read from the fitted curve at half-maximal effect; % is scaled to controls: 0 for no effect and ±100 for the full control effect
# Target sequence (Q27686 whole entry, looked up): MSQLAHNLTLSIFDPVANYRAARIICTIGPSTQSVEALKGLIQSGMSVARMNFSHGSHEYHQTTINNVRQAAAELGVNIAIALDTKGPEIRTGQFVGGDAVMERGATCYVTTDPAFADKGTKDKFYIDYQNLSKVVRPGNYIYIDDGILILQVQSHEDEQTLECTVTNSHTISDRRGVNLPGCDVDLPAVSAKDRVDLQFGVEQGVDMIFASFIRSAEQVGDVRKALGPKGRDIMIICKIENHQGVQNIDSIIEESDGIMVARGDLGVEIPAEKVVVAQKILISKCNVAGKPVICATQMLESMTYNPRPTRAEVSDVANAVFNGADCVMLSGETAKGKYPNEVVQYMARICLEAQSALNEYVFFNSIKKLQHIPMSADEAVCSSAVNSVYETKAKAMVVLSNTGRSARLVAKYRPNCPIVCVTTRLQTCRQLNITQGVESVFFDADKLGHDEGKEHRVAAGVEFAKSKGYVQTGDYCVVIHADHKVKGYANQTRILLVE
#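 In 50 mM imidazole pH 7.2 with 7 mM MgCl2, LmPK (0.1 nM) turned over PEP (0.5 mM) and ADP (0.1 mM) for 1 h at room temperature. Luciferase read-out of ATP.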
# Giardia FBPA inh: qHTS Assay for Inhibitors of Fructose-1,6-bisphosphate Aldolase from Giardia Lamblia; purified Giardia FBPA; Potency, µM (series often up to 59.6 µM), without a hit: at the top dose activity, negative = inhibition, hits mostly inhibitors; hit rate 0.71% among 290,000; also: potency is read from the fitted curve at half-maximal effect; % is scaled to controls: 0 for no effect and ±100 for the full control effect; nearly all actives have a fitted effect of over 55% in size
#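 40 nM FBPA preincubated 10 min at RT with compound (up to 57.5 uM final), then substrate plus GAPDH/TPI/NAD/arsenate coupling and diaphorase/resazurin added. Fluorescence read after 20 min at RT, 525/598 nm.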
# RE007 growth inh: qHTS Assay for Inhibitors of the HIV-1 protein Vpr. Potency, µM (titrated, usually from 92.2 µM), without a hit: at the top dose activity change, negative = less growth, actives largely listed as inhibitors. S. pombe RE007 Vpr strain, BacTiter-Glo ATP luminescence, 24 h. hit rate 0.21% among 360,000; active = well fitted falling curve with a large enough effect; inconclusive = small, poorly fitted or top-dose-only effect; inactive = no such curve, though single readings can be large or run the other way; also: potency is read from the fitted curve at half-maximal effect; % is scaled to controls: 0 for no effect and ±100 for the full control effect; nearly all actives have a fitted effect of over 50% in size
#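 Fission yeast RE007 carrying one integrated HIV-1 vpr copy, seeded at OD 0.01 in PMG+AL medium with 23 nL pinned compound. Grown 24 h at 30 degrees; viability read by BacTiter-Glo luminescence after 5 min.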
# Shiga inhibitor: A qHTS for Small Molecule Inhibitors of Shiga Toxin; hit rate 9.2% among 290,000; Vero cells, Shiga toxin protein synthesis inhibition reporter; inhibition, % at 38.7 µM; in the data active = inhibition mostly above about 28%, no sharp cut-off; inactive = mostly below about 43%; also: 0% is about no effect
# An asterisk follows results filed as active; ? = inconclusive; · = no result given. Only a selection was taken, and hits are over-represented in it overall. Unless noted, calls follow the shape of the dose curve; as a rule, active = well fitted curve in the direction sought with a large enough effect; inconclusive = small, poorly fitted or top-dose-only effect, or another doubt; inactive = no such curve, though single readings can be large; an effect the other way counts as inactive or inconclusive.
SMILES,CHX counter,TbPYK inhibitor,LmPK inhibitor,Giardia FBPA inh,RE007 growth inh,Shiga inhibitor
Cc1cnc(NC(=O)c2cc3ccccc3o2)s1,17.7*,0.0%,-19.7%,-16.0%,-7.8%,46.7
Cc1ccc(C(=O)Nc2ncc3c(n2)CC(c2ccco2)CC3=O)cc1 (stereo not drawn),25.7*,-11.4%,-1.8%,-9.9%,4.6%,129.7
Cc1ccc2oc(C(=O)N3CCCCCC3)c(C)c2c1,70.6*,-18.5%,-1.4%,·,-10.4%,110.1*
O=[N+]([O-])c1cccc2ccc(/C=C/c3ccc(C(F)(F)F)cc3)nc12,20.5*,-3.8%,-5.9%,-13.2%,22.1%,30.8
O=C(CN(Cc1ccccc1)S(=O)(=O)c1ccc2c(c1)OCCO2)Nc1ccc2c(c1)OCCO2,28.0*,-10.4%,-4.3%,-6.8%,-0.2%,35.7*
Cc1ccc(NC(=O)/C(CN(C)C)=N\O)cc1,26.7*,-3.1%,5.0%,7.9%,-9.9%,62.3*
CN(C)C(=O)CSc1nnc(CCN)o1,-0.7,6.3%,4.1%,-9.7%,-7.5%,16.5
C/C(=N\NC(=O)c1ccncc1)c1c(O)n(Cc2ccccc2)c(=O)[nH]c1=O,16.7,3.6%,5.2%,25.2%,-4.0%,-13.2
CC(Sc1ccccn1)C(=O)Nc1ccccc1 (stereo not drawn),40.4*,-10.6%,4.8%,-2.9%,-4.8%,76.5*
CCc1cccc(CC)c1NC(=O)CSc1nnc(C2CC2)n1C,-3.6,4.8%,-2.3%,7.4%,7.9%,-5.5
O=C(NCCc1cccc(Cl)c1)c1cccc([N+](=O)[O-])c1,21.5*,5.2%,3.4%,-1.2%,5.2%,16.4
CC(C)N1CCc2c(sc(NC(=O)c3ccco3)c2C(N)=O)C1,20.7*,-0.5%,0.6%,-27.4%,-9.4%,38.7
COC(=O)c1cc(-c2ccc(OC)c(OC)c2)on1,-4.8,0.0%,-8.4%,-2.6%,-17.5%,5.9
COc1ccc(S(=O)(=O)Nc2ccc3c(c2)OCCO3)cc1OC,22.7*,4.0%,2.6%,10.8%,14.8%,64.8*
O=C1CCCc2cc(S(=O)(=O)NCC3CCC(C(=O)Nc4ccc(Cl)cc4)CC3)ccc2N1 (stereo not drawn),·,0.5%,·,·,·,·
Cc1ccc(N2CC(O)(c3cccs3)[N+]3=C2CCCC3)cc1 (stereo not drawn),-1.1,-1.5%,3.3%,2.9%,-23.7%,-8.7
CCc1ccc(Nc2ncc3c(n2)CC(C)CC3=O)cc1 (stereo not drawn),47.4*,3.8%,2.6%,2.1%,-10.6%,96.3*
O=c1nc(NCc2ccco2)sc2ncccc12,-2.3,-4.6%,-9.6%,-8.9%,8.2%,-3.4
COc1ccc(-c2cc(C(F)(F)F)nc(SCC(=O)NCC(C)C)n2)cc1OC,·,3.4%,·,·,·,·
O=C(CN(Cc1ccco1)C(=O)c1ccccc1F)Nc1ccccc1C(F)(F)F,·,-2.2%,·,·,-6.1%,·
CCCC(=O)N1CCN(c2ccc(NC(=O)c3sc4ccccc4c3Cl)cc2)CC1,-1.3,-1.5%,3.5%,0.5%,-4.7%,14.7
NC(=O)c1ccsc1NC(=O)c1ccc(N2CCCC2=O)cc1,21.9,-20.3%,-18.8%,-10.7%,-23.4%,21.9
CC(C)Cc1nnc(NC(=O)CCN2C(=O)c3ccccc3C2=O)s1,-5.9,-1.3%,-1.9%,3.8%,-7.5%,-20.4
O=C(Nc1ccc(N2CCOCC2)c(Cl)c1)c1ccc(F)cc1,31.2*,-4.6%,-4.4%,-2.9%,0.0%,18.1*
O=C(CN1C(=O)C2(SCC(=O)N2c2ccccc2)c2ccccc21)Nc1ccccc1C(F)(F)F (stereo not drawn),·,-3.3%,·,·,·,·
SMILES,CHX counter,TbPYK inhibitor,LmPK inhibitor,Giardia FBPA inh,RE007 growth inh,Shiga inhibitor
O=c1[nH]c(=O)n(-c2ccc(Br)cc2)c(O)c1C=NC(CO)(CO)CO,-2.5,-0.6%,2.5%,-0.2%,3.5%,-2.2
O=C(Nc1ccc(Br)cc1C(=O)O)c1ccc2c(c1)C(=O)N(Cc1ccccc1)C2=O,34.0*,-0.8%,-9.7%,·,3.4%,36.1*
O=C(Nc1nnc(-c2ccco2)o1)c1ccc(Cl)cc1,28.9*,1.6%,-13.5%,?,-4.2%,41.6*
C=CCOc1ccc(CNCc2cccnc2)cc1,8.5*,3.1%,-5.4%,-12.9%,0.8%,14.8
Cc1c(C(=O)N2CCCC2)c(S(=O)(=O)Nc2cccc(Br)c2)c(C)n1C,-9.5,-0.1%,-4.3%,·,-3.0%,-7.8
CCCOc1ccc(/C=C/C(=O)OCC(=O)N(C)c2c(N)n(Cc3ccccc3)c(=O)[nH]c2=O)cc1OCC,·,0.5%,·,·,-2.0%,·
C/C(CC(=O)NC1CCCC1)=N\NC(=O)Cc1cccs1,15.5*,-10.9%,-0.6%,0.6%,-16.8%,19.8
O=C(NCCCN1CCC(Cc2ccccc2)CC1)C1CCN(S(=O)(=O)N2CCC3(CC2)OCCO3)CC1,34.6*,0.6%,2.8%,-0.2%,12.8%,127.5
CC(C)CN1CCC2(CC1)CCN(C(=O)c1cnccn1)CC2,·,-5.3%,·,1.3%,·,·
CCN(CC)S(=O)(=O)c1ccc2c(c1)c(=O)c(C(=O)NCc1ccc(Cl)cc1)cn2C,·,1.6%,·,·,·,·
COc1cc(NC(=O)c2c(C)nn(-c3ccc(F)cc3)c2-n2cccc2)cc(OC)c1,·,-4.4%,·,·,·,·
COc1ccc(NC(=O)Nc2nnc(N3CCCCCC3)s2)c(OC)c1,·,5.4%,·,·,·,·
COc1cc2c(=O)c(S(=O)(=O)c3ccccc3)cn(CC(=O)Nc3ccccc3C)c2cc1OC,·,-12.1%,·,·,·,·
CC(=O)c1ccc(NC(=O)c2cc(C3CC3)nc3c2c(C)nn3-c2ccc(C)cc2)cc1,·,-1.3%,·,·,·,·
O=C(Nc1cccc(F)c1)N1CC[C@@]2(CCCNC2)C1,·,-7.3%,·,-1.4%,·,·
Cc1cccc(Oc2coc3cc(OC(=O)c4cccs4)ccc3c2=O)c1,28.9*,5.9%,-0.2%,-0.2%,-5.2%,50.4*
O=C(CCCN1C(=O)CCC1=O)Nc1ccc2c(c1)OCCO2,21.9*,-6.1%,-2.6%,-2.8%,8.7%,91.7*
O=C(NCCc1ccccc1)c1ccccc1NC(=O)C1CCCCC1C(=O)O (stereo not drawn),28.5*,·,-0.2%,6.6%,·,55.6*
Cc1ccc(C)c(OCc2ccc(C(=O)NN)o2)c1,10.7,11.9%,2.5%,-8.9%,-2.9%,10.0
COc1ccc(C(=O)Nc2ccc(N3CCCC3)cc2)cc1Br,12.3,-23.3%,2.9%,4.9%,-13.9%,17.4

# Screening data deposited in PubChem by National Center for Advancing Translational Sciences (NCATS).
